Inconclusive results are not listed. Unmarked numbers belong to inactive results. Activity calls are given as the source filed them. Calls come from the whole dose curve; as a rule, active = well fitted cell-killing curve with a large enough effect; inconclusive = small, poorly fitted or top-dose-only effect, or effect the other way; inactive = no such curve, though single readings can be large or run the other way. *1 amine or outer side, *2 acyl side, *3 side chain or, on linkers, in order; H or OH if unused. Where a SMILES comes first, the peptide text is derived from it. Bridges are numbered along the chain shown (N, C = ends). Roman numbers before positions name the chains, in order. [ ]: non-standard residue; d: D form. Actinocin(9to1) = Cc1c2oc3c(C)ccc(C(=O)[*:1])c3nc-2c(C(=O)[*:2])c(N)c1=O; NMeV = CN[C@H](C(=O)O)C(C)C; Sar = CNCC(=O)O
System: Tov-21-G
Experiment: Confirmatory qHTS for gynecologic anti-cancer compounds from libraries of approved drugs and bioactive compounds; note: nearly all actives have a fitted effect of over 55% in size
Details: gynecologic cancer cell panel viability, ATPlite luminescence, 48 h; series mostly up to 57.7 µM
Excerpt: National Center for Advancing Translational Sciences [NCATS] Assay Overview: Chemotherapeutic drug responses vary from cancer to cancer and from patient to patient. These variations could be caused by a number of factors including patient genomic background, tumor mutations, tumor heterogeneity, and aspects of drug treatment. Chemotherapeutic drug resistance is also a common issue and can lead to ineffective treatment and patient death. Here we have profiled the cell killing effects of thousands of compounds to characterize the responses in three gynecological cancers, identify cancer-selective compounds, and understand the diversity of responses to these compounds from pan-cancer suppressors to single cell line selective compounds. In this assay, we screened a 7,914 compound drug library that included approved drug and bioactive compounds in six ovarian, three cervical, and two placental cancer cell lines using the ATPlite assay for cell viability. ATPlite is a luminescence based assay reliant on the conversion of a luciferase substrate to light in the presence of ATP. As a cytotoxic compound will suppress growth and decrease the number of cells, the concentration of ATP will decrease, and less light signal will be detected in the well. Hits were selected from the primary screen for follow-up confirmation. For the confirmation screens, the ovarian cancer cell lines included CAOV-3, SK-OV-3, SW 626, ES-2, PA-1, and TOV-21G. The cervical cancer cell lines included HeLa, Ca Ski, and C-33 A. The placental cancer cell lines included JEG-3 and JAR. HEK 293T cells were used as the control cell line to determine the selectivity index. The ATPlite assay was used to determine the IC50 values.
Assay Protocol Summary: 1,000 cells in 4 uL of media were dispensed into white, solid bottom 1536-well plates using a Multidrop Combi (Thermo Scientific). The Assay plates were incubated for 16 hours at 37 C with 5% CO2 in assay plates, followed by the addition of 23 nL of DMSO or drug dissolved in DMSO. . Each compound was assayed in 11 concentrations (1:3 dilution) from 57.5 uM to 0.977 nM, using the automated Wako 1536 Pin Tool workstation and incubated at 37 C with 5% CO2 48 hours. 4 uL of ATPlite, the ATP monitoring reagent, was then added to the each well of the assay plates using the Multidrop Combi reagent dispenser followed by incubation for 15 minutes at room temperature. The resulting luminescence was measured using the ViewLux plate reader.
% is set by controls: 0 for no effect and ±100 for the full control effect; potency is the fitted concentration of half-maximal effect.

Structure (SMILES)	Potency	activity change, negative = viability loss
COc1cc(N2CCC(N(C)C)CC2)ccc1Nc1ncc(Cl)c(Nc2ccccc2P(C)(C)=O)n1	1.72 µM (active)	–
Nc1nc(=S)c2[nH]cnc2[nH]1	inactive	–
CC(=O)NCC(=O)N1C2CCC1c1cc(Nc3ncc(C(F)(F)F)c(NC4CCC4)n3)ccc12 (stereo not given)	3.06 µM (active)	–
Cc1cc(C2CCCCC2)n(O)c(=O)c1	17.7 µM (active)	–
Cc1csc(NC(=O)c2sc3nc4c(c(C(F)(F)F)c3c2N)CCC4)n1	1.93 µM (active)	–
CCn1cc(-c2ccnc3[nH]c(-c4cccc(CN(C)C)c4)cc23)c(-c2ccc(NC(=O)N(C)C)cc2)n1	7.49 µM (active)	–
Cc1ccc(C(=O)Nc2ccc(CN3CCN(C)CC3)c(C(F)(F)F)c2)cc1C#Cc1cnc2[nH]ncc2c1	0.0273 µM (active)	–
C[C@]12CCC(=O)C=C1CC[C@@H]1[C@@H]2[C@@H](O)C[C@@]2(C)[C@H]1CC[C@]2(O)C(=O)CO	inactive	–
CC(Oc1ccc2[nH]nc(/C=C/c3cnn(CCO)c3)c2c1)c1c(Cl)cncc1Cl (stereo not given)	6.11 µM (active)	–
CCOc1cc2ncc(C#N)c(Nc3ccc(F)c(Cl)c3)c2cc1NC(=O)/C=C/CN(C)C	2.17 µM (active)	–
CNC(=O)c1ccccc1Nc1nc(Nc2ccc(N3CCOCC3)cc2OC)ncc1Cl	3.85 µM (active)	–
O=C(/C=C/c1cccc(S(=O)(=O)Nc2ccccc2)c1)NO	4.73 µM (active)	–
Fc1cc(-c2cccc3ncc(-c4cnn(C5CCNCC5)c4)nc23)cc(F)c1CN1CCOCC1	12.2 µM (active)	–
CCN(CC)CCNC(=O)c1c(C)[nH]c(/C=C2\C(=O)Nc3ccc(F)cc32)c1C	11.2 µM (active)	–
Cc1nc(Nc2n[nH]c3c2CN(C(=O)NC(CN(C)C)c2ccccc2)C3(C)C)c2sccc2n1 (stereo not given)	2.43 µM (active)	–
COc1cc2c(NC3CCN(C(C)C)CC3)nc(C3CCCCC3)nc2cc1OCCCN1CCCC1	10.9 µM (active)	–
CC(=O)O[C@H]1C(=O)[C@@]2(C)[C@H]([C@H](OC(=O)c3ccccc3)[C@]3(O)C[C@H](OC(=O)[C@H](O)[C@@H](NC(=O)c4ccccc4)c4ccccc4)C(C)=C1C3(C)C)[C@]1(OC(C)=O)CO[C@@H]1C[C@@H]2O	–	0.907% [at 11 µM]
NS(=O)(=O)OC[C@@H]1C[C@@H](n2ccc3c(N[C@H]4CCc5ccccc54)ncnc32)C[C@@H]1O	1.72 µM (active)	–
CN1CCN(Cc2ccc(NC(=O)Nc3ccc(Oc4cc(NC(=O)C5CC5)ncn4)cc3)cc2C(F)(F)F)CC1	0.432 µM (active)	–
CNC(=O)c1nn(C)c2c1C(C)(C)Cc1cnc(Nc3ccc(N4CCN(C)CC4)cc3)nc1-2	0.122 µM (active)	–

Structure (SMILES)	Potency	activity change, negative = viability loss
CC1(C)[C@@H](O)CC[C@]2(C)[C@H]3C(=O)C=C4[C@@H]5C[C@@](C)(C(=O)O)CC[C@]5(C)CC[C@@]4(C)[C@]3(C)CC[C@@H]12	inactive	–
CNC(=O)CN1CCC(Oc2cc3c(Nc4cccc(Cl)c4F)ncnc3cc2OC)CC1	7.69 µM (active)	–
COc1cc2c(cc1-c1c(C)noc1C)ncc1[nH]c(=O)n(C(C)c3ccccn3)c12 (stereo not given)	6.85 µM (active)	–
COc1cccc2c1C(=O)c1c(O)c3c(c(O)c1C2=O)C[C@@](O)(C(=O)CO)C[C@@H]3O[C@H]1C[C@H](N)[C@H](O[C@@H]2CCCCO2)[C@H](C)O1	8.63 µM (active)	–
Nc1ncn([C@@H]2O[C@H](CO)[C@@H](O)[C@H]2O)c(=O)n1	19.3 µM (active)	–
Cc1ccn(-c2ccc(-c3ncco3)cc2)c(=O)c1-c1ccc2nc(N)ncc2c1	6.11 µM (active)	–
O=C1N(c2ccccc2)c2ccccc2C1(Cc1ccncc1)Cc1ccncc1	inactive	–
CCC1=CC2CN(C1)Cc1c([nH]c3ccccc13)[C@@](C(=O)OC)(c1cc3c(cc1OC)N(C)[C@H]1[C@@](O)(C(=O)OC)[C@H](OC(C)=O)[C@]4(CC)C=CCN5CC[C@]31[C@@H]54)C2 (stereo not given in full)	2.37 µM (active)	–
NCCOc1cc(C(=O)Nc2cc(OCCN)c3ccccc3n2)nc(C(=O)Nc2cc(OCCN)c3ccccc3n2)c1	24.3 µM (active)	–
CCc1c2c(nc3ccc(O)cc13)-c1cc3c(c(=O)n1C2)COC(=O)[C@]3(O)CC	1.09 µM (active)	–
CCN(CC)CCOc1ccc(/C(=C(\Cl)c2ccccc2)c2ccccc2)cc1	126 µM (active)	–
Cc1cncc2cccc(S(=O)(=O)N3CCCN(C(=O)CN)C[C@@H]3C)c12	inactive	–
COc1cccc2c1C(=O)c1c(O)c3c(c(O)c1C2=O)C[C@@](O)(C(=O)CO)C[C@@H]3O[C@H]1C[C@H](N)[C@H](O)[C@H](C)O1	2.43 µM (active)	–
CN1CCN(CCOc2cc(OC3CCOCC3)c3c(Nc4c(Cl)ccc5c4OCO5)ncnc3c2)CC1	0.243 µM (active)	–
CC[C@]1(O)C[C@H]2CN(CCc3c([nH]c4ccccc34)[C@@](C(=O)OC)(c3cc4c(cc3OC)N(C=O)[C@H]3[C@@](O)(C(=O)OC)[C@H](OC(C)=O)[C@]5(CC)C=CCN6CC[C@]43[C@@H]65)C2)C1	0.611 µM (active)	–
Cc1c2oc3c(C)ccc(C(=O)N[C@@H]4C(=O)N[C@H](C(C)C)C(=O)N5CCC[C@H]5C(=O)N(C)CC(=O)N(C)[C@@H](C(C)C)C(=O)O[C@@H]4C)c3nc-2c(C(=O)N[C@@H]2C(=O)N[C@H](C(C)C)C(=O)N3CCC[C@H]3C(=O)N(C)CC(=O)N(C)[C@@H](C(C)C)C(=O)O[C@@H]2C)c(N)c1=O (I: T[dV]P[Sar][NMeV] / II: T[dV]P[Sar][NMeV]; ester I:1-I:C, II:1-II:C; linker I:N-II:N via Actinocin(9to1))	0.685 µM (active)	–
CCc1nc(C(N)=O)c(Nc2ccc(N3CCC(N4CCN(C)CC4)CC3)c(OC)c2)nc1NC1CCOCC1	2.67 µM (active)	–
CN(C)/N=N/c1nc[nH]c1C(N)=O	inactive	–
Nc1ccc(C(=O)Nc2cccc(-c3nc(N4CCOCC4)c4oc5ncccc5c4n3)c2)cn1	6.11 µM (active)	–
CN(C[C@@H]1COCCO1)S(=O)(=O)Nc1ccc2ccc3ncc(-c4cnn(C)c4)cc3c(=O)c2c1	17.2 µM (active)	–

Reference: PubChem BioAssay AID1345085 (National Center for Advancing Translational Sciences (NCATS), 2018)
